Results filed as inconclusive are left out. Activity calls are given as the source filed them. Unless noted, the call rests on the fitted dose curve; in most records, active means well fitted curve in the direction sought with a large enough effect in the repeat runs; inconclusive means weak or mixed curves; inactive means no such curve, though single readings can be large; an effect the other way counts as inactive or inconclusive.
Columns and labels:
[1] = qHTS assay to identify small molecule antagonists of the estrogen related receptor (ERR) signaling pathway - cell viability counter screen (AID 1224818); further: series mostly up to about 46 µM
Outline: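 Viability of ERR cells, CellTiter-Fluor fluorescence; 17.5 h compound exposure at 37 C, DMSO vehicle; 30 min reagent incubation at 37 C/5% CO2.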

[2] = qHTS assay to identify small molecule antagonists of the estrogen related receptor (ERR) signaling pathway (AID 1224819; further: nearly all actives have a fitted effect of over 50% in size; further: potency means the concentration at half of the fitted maximal effect)
Outline: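 Seed ERR cells 2,000/well; rest 6 h at 37 C/5% CO2; pin compounds in DMSO; incubate 18 h at 37 C; add One-Glo; wait 30 min at room temperature; measure luminescence.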

[3] = qHTS assay to identify small molecule agonists of the estrogen related receptor (ERR) signaling pathway (AID 1224820); further: potency means the concentration at half of the fitted maximal effect
Outline: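 Following a 6 h settling period, 2,000 ERR cells per well receive DMSO-dissolved compounds by pin tool and incubate 18 h at 37 C; agonist activity is scored from One-Glo luminescence read 30 min post-addition.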

[4] = test system: estrogen-related receptor alpha (ERRalpha) with PGC-1alpha coactivator, human; assay: qHTS assay to identify small molecule antagonists of the estrogen related receptor signaling pathway with the pleiotropic PPARgamma coactivator (PGC) (AID 1224821; calls by dose curve; further: nearly all actives have a fitted effect of over 50% in size; further: potency means the concentration at half of the fitted maximal effect)
Outline: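 Screening used NTP's PGC/ERR cells, dosed via pin tool with compound in DMSO alongside positive and negative controls. After 18 h at 37 C, One-Glo reagent sat 30 min at room temperature before luminescence detection.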

[5] = qHTS assay to identify small molecule agonists of the estrogen related receptor signaling pathway with the pleiotropic PPARgamma coactivator (PGC) (AID 1224823); further: potency means the concentration at half of the fitted maximal effect
Outline: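 In this quantitative high-throughput screen, an 18 h, 37 C treatment of PGC/ERR cells with compounds in DMSO preceded a One-Glo luminescence read taken after 30 min at room temperature.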

[6] = qHTS assay to identify small molecule antagonists of the estrogen related receptor signaling pathway with the pleiotropic PPARgamma coactivator (PGC) cell viability counter screen (AID 1224822; further: series mostly up to about 46 µM)
Outline: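 17.5 h compound treatment of PGC/ERR cells at 37 C; readout CellTiter-Fluor fluorescence; run alongside the PGC/ERR antagonist screen to flag cytotoxic compounds.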

[7] = qHTS assay to identify small molecule antagonists of the estrogen related receptor (ERR) signaling pathway from Tox21 library - cell viability counter screen (AID 1224834); further: nearly all actives have a fitted effect of over 30% in size
Outline: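 Counter screen run in ERR cells (2,000 cells/well): cells pre-incubated 6 h, then treated with compounds for 17.5 h at 37 C. Fluorescence was read 30 min after CellTiter-Fluor addition.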

[8] = molecular target: Luciferin 4-monooxygenase (Photinus pyralis) (UniProt P08659); assay: qHTS assay to identify small molecule inhibitors of firefly luciferase (AID 1224835); further: series mostly up to about 120 µM; nearly all actives have a fitted effect of over 25% in size
Sequence of Luciferin 4-monooxygenase (Photinus pyralis) (P08659 whole entry, looked up): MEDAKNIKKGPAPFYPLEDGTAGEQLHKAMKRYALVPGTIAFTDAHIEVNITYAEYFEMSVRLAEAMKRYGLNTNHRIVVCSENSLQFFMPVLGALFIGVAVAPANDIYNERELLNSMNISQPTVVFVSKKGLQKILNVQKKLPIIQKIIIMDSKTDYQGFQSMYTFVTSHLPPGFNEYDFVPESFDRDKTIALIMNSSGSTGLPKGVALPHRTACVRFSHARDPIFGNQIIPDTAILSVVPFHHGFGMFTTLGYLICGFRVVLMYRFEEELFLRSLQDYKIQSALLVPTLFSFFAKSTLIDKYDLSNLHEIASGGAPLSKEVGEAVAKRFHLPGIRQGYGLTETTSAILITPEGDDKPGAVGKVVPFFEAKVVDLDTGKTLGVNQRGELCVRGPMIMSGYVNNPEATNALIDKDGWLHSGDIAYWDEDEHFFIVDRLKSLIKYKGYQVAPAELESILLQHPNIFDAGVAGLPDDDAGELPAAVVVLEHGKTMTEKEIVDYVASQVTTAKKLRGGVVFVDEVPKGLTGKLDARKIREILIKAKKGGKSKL
Outline: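 Quantitative HTS format; KM concentrations of both substrates. Purified P. pyralis FLuc activity quantified from luminescence images.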

[9] = qHTS assay to identify small molecule agonists of the constitutive androstane receptor (CAR) signaling pathway - cell viability counter screen (AID 1224836); further: series mostly up to about 92 µM; nearly all actives have a fitted effect of over 45% in size
Outline: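 23 h treatment, 37 C, 5% CO2. Cell line: HepG2 stably expressing hCAR with a CYP2B6-2.2kb construct. Co-treatment: PK11195, 0.75 uM final. Read-out: CellTiter-Fluor fluorescence intensity.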

Measured: Potency

Nc1ccc(-c2ccc3ccccc3n2)cc1
inactive: [1] | [2] | [4]
active: [3] 2.46 µM | [5] 1.96 µM

O=C1NC(=O)/C(=C/c2ccc3c(c2)OC(F)(F)O3)S1
inactive: [1] | [2] | [4] | [5]
active: [3] 3.16 µM

Cn1c(=O)c2c(nc(/C=C/c3cccc(Cl)c3)n2C)n(C)c1=O
inactive: [1] | [2] | [3] | [4] | [5]

NCCCCC(=O)O
inactive: [1] | [2] | [3] | [4] | [5]

CC(C)(Sc1ccc(CCN(CCCCC2CCCCC2)C(=O)NC2CCCCC2)cc1)C(=O)O
inactive: [1] | [2] | [3] | [4] | [6] | [5]

CNc1ncnc2c1ncn2[C@@H]1O[C@H](CO)C(O)[C@H]1O (stereo not given in full)
inactive: [1] | [2] | [3] | [6]

NCCCC(=O)O
inactive: [1] | [2] | [3] | [4] | [5]

c1ccc2occc2c1
inactive: [1] | [2] | [3] | [4] | [6] | [5] | [7] | [8] | [9]

COc1cc(/C=C(\C#N)C(=O)Nc2nnc(C(F)(F)F)s2)ccc1OCc1ccc(C(F)(F)F)cc1C(F)(F)F
inactive: [1] | [3] | [5]
active: [2] 6.43 µM | [4] 3.48 µM

CNCCc1cnc(CCC(c2ccccc2)c2ccccc2)[nH]1
inactive: [1] | [2] | [3] | [4] | [5]

NCCCCCCCCCCN
inactive: [1] | [2] | [3] | [4] | [5]

NC(=O)CC[C@H](N)C(=O)O
inactive: [1] | [2] | [3] | [4] | [6] | [5]

O[Si](CCCN1CCCCC1)(c1ccc(F)cc1)C1CCCCC1 (stereo not given)
inactive: [1] | [2] | [3] | [4] | [5]

COc1ccc(/C=C/C(=O)Nc2ccccc2C(=O)O)cc1OC
active: [3] 1.68 µM
inactive: [1] | [2] | [4] | [5]

Cn1c(=O)c2[nH]c(-c3ccc(S(=O)(=O)O)cc3)nc2n(C)c1=O
inactive: [1] | [2] | [3] | [6] | [5]

C1CCc2nnnn2CC1
inactive: [1] | [2] | [3] | [4] | [5]

C=C1C[C@@]23CC[C@H]4[C@@](C)(CCC[C@@]4(C)C(=O)OC4OC(CO)C(O)C(O)C4O)[C@@H]2CC[C@]1(OC1OC(CO)C(O)C(O)C1OC1OC(CO)C(O)C(O)C1O)C3 (stereo not given in full)
inactive: [1] | [2] | [3] | [4] | [5]

Cc1cc(NC2CCCCC2)nc(-n2nc(C)cc2C)n1
active: [2] 10.2 µM | [4] 0.694 µM
inactive: [1] | [3] | [5]

COc1cc2c(CCNC(C)=O)c[nH]c2cc1O
inactive: [1] | [2] | [3] | [4] | [5]

CCSC(=N)N
inactive: [1] | [2] | [3] | [4] | [5]

N=c1c[n+](N2CCOCC2)[n-]o1
inactive: [1] | [2] | [3] | [4] | [5]

COC1(C2=NCCN2)COc2ccccc2O1 (stereo not given)
inactive: [1] | [2] | [3] | [4] | [5]

Cn1ccnc1
inactive: [1] | [2] | [3] | [4] | [5] | [7] | [8] | [9]

CCNC(=O)[C@H]1O[C@@H](n2cnc3c(N)nc(NCCc4ccc(CCC(=O)O)cc4)nc32)[C@H](O)C1O (stereo not given in full)
inactive: [1] | [2] | [3] | [4] | [6]
active: [5] 1.28 µM

CN(C)C(=O)/N=N/C(=O)N(C)C
inactive: [1] | [2] | [3] | [4] | [5]

O=C(O)CCC(C(=O)O)N1C(=O)c2ccccc2C1=O (stereo not given)
inactive: [1] | [2] | [3] | [4] | [6] | [5]

CC1CN(S(=O)(=O)c2cccc3cnccc23)CCN1 (stereo not given)
inactive: [1] | [2] | [3] | [6] | [5]

OC[C@H]1NC[C@@H](O)[C@@H]1O
inactive: [1] | [2] | [3] | [4] | [5]

COc1cc(CC(=O)O)ccc1O
inactive: [1] | [2] | [3] | [4] | [5]

CC(C)NC[C@@H](O)c1ccc(O)c(O)c1
inactive: [1] | [2] | [3] | [4] | [5]

O=C(c1cc(O)c(O)c([N+](=O)[O-])c1)c1ccccc1F
inactive: [1] | [3] | [5]
active: [2] 25.6 µM | [4] 22.8 µM

CCCC[C@@]1(C2CCCC2)Cc2cc(OCC(=O)O)c(Cl)c(Cl)c2C1=O
inactive: [1] | [3] | [5]
active: [2] 11.4 µM | [4] 13.9 µM

NOCC(=O)O
inactive: [1] | [2] | [3] | [4] | [5]

NCC(O)(CS(=O)(=O)O)c1ccc(Cl)cc1 (stereo not given)
inactive: [1] | [2] | [3] | [4] | [5]

— PubChem BioAssay (Tox21)
